Results from PubChem BioAssay (NCI).
About 83,000 compounds went through this panel and 20% of them were active in at least one assay; those are over-represented in the sample as a whole.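 For each line, cells grew in 96-well plates with the test compound present at a single concentration for 48 hours.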 Unmarked numbers belong to inactive results. Activity calls are given as the source filed them. How the source made its calls: active means growth percent below 10; inactive means the rest.

These compounds were tested on HL-60(TB) leukemia (assay: NCI-60 one-dose screen, 48 h (100 = growth as untreated, 0 = no growth, -100 = all killed)). Conditions: 10 µM unless noted.

Point of comparison: O=S(Cc1ccccc1)/C(=C/NC(=S)Nc1ccccc1)c1ccccc1 (stereo not given), growth 106%. Against it:
- Cc1ccc(C2CC(c3ccc(Nc4nc(NCCO)nc(Nc5ccc(Cl)cc5)n4)cc3)=NN2c2cc(Cl)cc(Cl)c2)cc1 (stereo not given) — lower, 100%
- O=C(O)c1ccc(-n2cc(/C=N/Nc3ccccc3F)c(-c3ccc(O)cc3)n2)cc1 — lower, 45%
- CN(C)c1nc(-c2cccs2)n2nc(-c3ccc(Cl)cc3)cc2n1 — lower, 87.8%
- Cc1cc(=O)oc2cc(Oc3nc(-c4ccccc4)cn4c(-c5ccccc5)cnc34)ccc12 — lower, 85.2%
- CNC(=O)c1cc(Oc2ccc3c(c2)sc2nc(-c4ccc(NC(C)=O)cc4)cn23)ccn1 — lower, 44.2%
- O=S(=O)(O)c1ccc(O)c(C2CCCCC2)c1 — higher, 131%
- CCN1CCN(Cc2ccc(Cc3ncc(F)c(-c4cc(F)c5nc(C)n(C(C)C)c5c4)n3)nc2)CC1 — lower, 27.3%
- COc1ccc2c(c1)c(-c1noc(C(=O)c3cn(C)c4ncc(Br)cc34)n1)cn2C — lower, 98.2%
- COc1ccc(NCc2cn(-c3ccc(C(=O)O)cc3)nc2-c2ccc(C(=O)O)cc2)cc1C(F)(F)F — higher, 118%
- CCN(C)c1ccccc1 — lower, 100%
- O=C1NC(=O)/C(=C/c2c(-c3ccccc3)nc3sc(COc4ccccc4)nn23)S1 — lower, 91.1%
- CCOC(=O)c1sc(N)nc1-c1ccccc1 — lower, 98.3%
- COc1ccc(C(=O)N2c3ccccc3Sc3ccccc32)c(F)c1 — lower, 15.4%
- O=C(/C=C\c1ccc(O)c(O)c1)c1ccccc1O — lower, 11.6%
- Nc1nc(-c2cccc(Br)c2)cc(-c2cc3ccccc3oc2=O)n1 — lower, 100%
- COc1cc(CO)cc2cc3ccccc3nc12 — lower, 101%
- COc1ccc(Cn2cc3c(c2-c2ccccc2)CC(C)(C)c2cnoc2-3)cc1 — lower, 16.7%
- CC1(C)OB(O)c2cc(-c3nc4ccc5[nH]ncc5c4c4c3CCCC4)ccc21 — lower, 90.7%
- CCCCCC(=O)OCc1ccccc1 — lower, 89.4%
- O=C(O)c1ccc(-n2cc(/C=N/Nc3ccccc3)c(-c3ccc(F)cc3F)n2)cc1 — lower, 15.1%
- CCCCCCCCCCCCCCCCN=C(CC(=O)O)C(=O)O — lower, 72.6%
- COC(=O)c1nc(-c2ccc(C)cc2)oc1N1CCOCC1 — lower, 93.7%
- COC(=O)c1cccc([N+](=O)[O-])c1 — higher, 121%
- CCN(CC)CC#CCOC(=O)[C@]1(C)CCC[C@]2(C)c3ccc(C(C)C)cc3CC[C@@H]12 — lower, 63.6%
- O=[N+]([O-])c1ccc(OCCO)cc1 — higher, 125%
- O=C(Cn1nnc2ccccc21)Nc1ccc(-c2nc3ccccc3s2)cc1 — lower, 90.8%
- Nc1cc2c(cc1N)-c1cc(N)c(N)cc1C2 — lower, 103%

In the case of COc1cc2c(cc1OC)C(CC1(O)CCCCC1)N(S(=O)(=O)c1ccc(C)cc1)CC2 (stereo not given), the growth was -25% [100 µM] (active).
For COc1ccc(CCc2nc3cc(-c4c(C)noc4C)ccc3n2CCN2CCOCC2)cc1, the growth was 5.97% (active).
In the case of CCCn1cnc2c(c1=N)C(c1ccc(F)cc1)c1sc3c(F)cccc3c1O2 (stereo not given), the growth was 3.36% (active).
For C=CC(=O)N1CC2(CCC(n3nc(-c4ccc(Oc5ccccc5)cc4)c4c(N)ncnc43)CC2)C1, the growth was -38.5% (active).
With O=C1C(=O)c2c(nc3ncccn23)-c2ccccc21 the growth was -51% (active).
In the case of Cc1cc(CC(C)CC(C)(C)C)n(O)c(=O)c1 (stereo not given) (tested in a mixture with another compound), the growth was -27.7% (active).
In the case of C=C(NC(=O)C(=C)NC(=O)c1csc(C2=NC3c4csc(n4)C4NC(=O)c5csc(n5)C(C(C)(O)C(C)O)NC(=O)C5CSC(=N5)C(=CC)NC(=O)C(C(C)O)NC(=O)c5csc(n5)C3(CC2)NC(=O)C(C)NC(=O)C(=C)NC(=O)C(C)NC(=O)C(C(C)CC)NC2C=Cc3c(C(C)O)cc(nc3C2O)C(=O)OC4C)n1)C(N)=O (stereo not given), the growth was 3.83% (active).
With Nc1n[nH]c2cccc(C#Cc3cccc(C(=O)Nc4ccc(CN5CCOCC5)c(C(F)(F)F)c4)c3)c12 the growth was 7.67% (active).
With Cc1ccc(S(=O)(=O)Nc2cc(Sc3ccccc3)c(O)c3ccccc23)cc1 the growth was -31.2% (active).
For COc1cc2c3c(n(C4CCNCC4)c(=O)c2cc1OC)-c1cc2c(cc1C3=O)OCO2, the growth was -50.3% (active).
With COc1ccc(/C(=C/c2cc(OC)c(OC)c(OC)c2)[N+](=O)[O-])cc1 the growth was -26.4% (active).
For O=C1OCC2=C1C(c1cccc(F)c1)c1cc3c(cc1N2CCO)OCO3 (stereo not given), the growth was -28.9% (active).
